Laboratory results taken from PubChem BioAssay.
Some of the results follow. Calls of active or inactive are those of the source.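 Rule for the calls, unless noted: active = mean inhibition over 43.08%, the solvent-only control mean plus 3 SD; inactive = the rest.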

How the values were obtained:
[1] = target: Nuclear receptor coactivator 3 (Homo sapiens) (UniProt Q9Y6Q9); assay: SRC3 coactivator transcriptional activity inhibitors, confirmation, cell-based, luminescence, quadruplicate (AID 588792); conditions: HEK293 GAL4-SRC3 luciferase reporter, at 3.6 µM, active compounds read high;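 note: 0% = DMSO treated cells and 100% = gossypol at 36 µM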
[2] = system: transactivating tegument protein VP16 (Human herpesvirus 1), Gal4-VP16 luciferase reporter; assay: VP16 transactivation inhibitors, counter-screen for SRC3 inhibitor project, cell-based, luminescence, high throughput (AID 588794; in the data active = inhibition above about 30%); conditions: mammalian cells, VP16-driven luciferase reporter luminescence; at 3.6 µM; active compounds read high
[3] = target: Nuclear receptor coactivator 1 (Homo sapiens) (UniProt Q15788); assay: SRC1 coactivator transcriptional activity inhibitors, confirmation, cell-based, luminescence, quadruplicate (AID 588820;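 active = mean inhibition above 46.68%, the untreated control wells mean plus 3 SD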;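 note: 0% = DMSO wells and 100% = gossypol 36 µM treated wells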); conditions: HEK293 GAL4-SRC1 luciferase reporter, at 3.6 µM, active compounds read high
[4] = VP16 transactivation inhibitors, counter-screen for SRC1 inhibitor project, cell-based, luminescence, high throughput (AID 588824; in the data active = inhibition above about 25%); conditions: cell-based VP16 transactivation luciferase luminescence; at 3.6 µM; active compounds read high
[5] = system: transactivating tegument protein VP16 (Human herpesvirus 1); assay: VP16 transactivation reporter inhibitors, counter-screen for SRC2 inhibitor project, cell-based, luminescence, single concentration (AID 652007; in the data active = inhibition above about 36%); conditions: cell-based VP16 transactivation luciferase reporter, at 8.9 µM, active compounds read high
[6] = target: Nuclear receptor coactivator 2 (Homo sapiens) (UniProt Q15596); assay: SRC2 coactivator transcriptional activity inhibitors, confirmation, cell-based, luminescence, HEK293, triplicate (AID 652008;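 active = mean inhibition above 46.5%, the solvent-only control mean plus 3 SD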;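 note: 0% = DMSO-treated cells and 100% = Gossypol at 36 µM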); conditions: HEK293 GAL4-SRC2 luciferase reporter, at 8.9 µM, active compounds read high
[7] = Gal4-VP16 luciferase reporter inhibitors, counter-screen for COUP-TFII antagonist project, cell-based, luminescence, HEK293 (AID 687007; in the data active = inhibition above about 13%); conditions: at 8.5 µM, active compounds read high
[8] = target: COUP transcription factor 2 (Homo sapiens) (UniProt P24468); assay: NR2F2 transcriptional activity inhibitors, confirmation, cell-based, luciferase reporter, HEK293, triplicate (AID 687008;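 active = mean inhibition over three repeats above a set limit taken from the earlier primary screen, cut at about 38% in these data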;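 note: 100% = cells given the luciferase reporter alone without the COUP-TF2 vector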); conditions: HEK293 NGFI-A luciferase reporter, luminescence; at 8.5 µM; active compounds read high
[9] = StAR promoter reporter inhibitors, counter-screen for LRH-1 inverse agonist project, cell-based, luminescence, high throughput (AID 651611; in the data active = inhibition above about 28%); conditions: StAR promoter luciferase reporter counterscreen, at 3.6 µM, active compounds read high
[10] = target: Nuclear receptor subfamily 5 group A member 2 (Homo sapiens) (UniProt O00482); assay: LRH-1 (NR5A2) inverse agonists, retest, confirmation, cell-based, luminescence (AID 651613; in the data active = inhibition above about 42%;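 note: HEK293T cells co-transfected with LRH-1 and StAR promoter luciferase reporter; 0% = vehicle wells and 100% = parental cells lacking receptor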); conditions: cell-based LRH-1 luciferase reporter, inverse agonism; at 3.6 µM; active compounds read high
[11] = target: Steroidogenic factor 1 (Homo sapiens) (UniProt Q13285); assay: SF1 (NR5A1) inverse agonists, counter-screen for LRH-1 inverse agonist project, cell-based, luminescence, high throughput (AID 651614; in the data active = inhibition above about 44%;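 note: cells cotransfected with StAR promoter reporter and SF1 expression vector; 0% = vehicle on cells with receptor and 100% = vehicle on cells lacking receptor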); conditions: cell-based SF1 luciferase reporter, at 3.6 µM, active compounds read high
[12] = VP16 transactivation reporter inhibitors, counter-screen for LRH-1 inverse agonist project, cell-based, luminescence, high throughput (AID 651615; in the data active = inhibition above about 33%); conditions: Gal4-VP16 luciferase reporter cells, at 3.6 µM, active compounds read high
[13] = target: Photoreceptor-specific nuclear receptor (Homo sapiens) (UniProt Q9Y5X4); assay: NR2E3 agonist confirmation in cells, cell-based, luminescence, CHO-S two-hybrid (AID 624378;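 active = average inhibition above a cutoff equal to the mean inhibition of all tested compounds plus one SD, cut at about 70% in these data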;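 note: 0% = DMSO in NR2E3 cells and 100% = DMSO in cells lacking NR2E3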); conditions: CHO-S mammalian two-hybrid NR2E3-NCOR, luciferase luminescence; at 3.98 µM; active compounds read high
[14] = GAL4-VP16 reporter modulators, confirmation, counter-screen for NR2E3 agonist project, cell-based, luminescence, CHO-S, high throughput (AID 624379;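 active = mean inhibition above a cutoff equal to the average over all tested compounds plus one standard deviation, cut at about 70% in these data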;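 note: 0% = DMSO with VP16-transfected cells and 100% = DMSO with cells lacking VP16; higher means less reporter light so more repression of VP16 activity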); conditions: CHO-S GAL4-VP16 luciferase reporter, at 3.98 µM, active compounds read high

Measured: inhibition

Photoreceptor-specific nuclear receptor (Homo sapiens), sequence (Q9Y5X4 whole entry, looked up, the tested form may be a part): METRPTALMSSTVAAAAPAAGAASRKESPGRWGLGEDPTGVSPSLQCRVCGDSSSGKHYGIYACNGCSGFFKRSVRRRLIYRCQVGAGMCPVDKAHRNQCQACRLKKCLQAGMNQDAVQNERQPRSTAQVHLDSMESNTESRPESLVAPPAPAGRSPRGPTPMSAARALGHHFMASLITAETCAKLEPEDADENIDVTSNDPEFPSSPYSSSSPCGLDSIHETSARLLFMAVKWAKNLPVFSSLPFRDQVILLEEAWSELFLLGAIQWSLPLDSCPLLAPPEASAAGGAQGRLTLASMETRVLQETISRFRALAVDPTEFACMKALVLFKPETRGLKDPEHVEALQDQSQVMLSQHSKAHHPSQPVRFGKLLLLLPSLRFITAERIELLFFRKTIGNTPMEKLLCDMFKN
Nuclear receptor coactivator 1 (Homo sapiens), sequence (Q15788 whole entry, looked up, the tested form may be a part): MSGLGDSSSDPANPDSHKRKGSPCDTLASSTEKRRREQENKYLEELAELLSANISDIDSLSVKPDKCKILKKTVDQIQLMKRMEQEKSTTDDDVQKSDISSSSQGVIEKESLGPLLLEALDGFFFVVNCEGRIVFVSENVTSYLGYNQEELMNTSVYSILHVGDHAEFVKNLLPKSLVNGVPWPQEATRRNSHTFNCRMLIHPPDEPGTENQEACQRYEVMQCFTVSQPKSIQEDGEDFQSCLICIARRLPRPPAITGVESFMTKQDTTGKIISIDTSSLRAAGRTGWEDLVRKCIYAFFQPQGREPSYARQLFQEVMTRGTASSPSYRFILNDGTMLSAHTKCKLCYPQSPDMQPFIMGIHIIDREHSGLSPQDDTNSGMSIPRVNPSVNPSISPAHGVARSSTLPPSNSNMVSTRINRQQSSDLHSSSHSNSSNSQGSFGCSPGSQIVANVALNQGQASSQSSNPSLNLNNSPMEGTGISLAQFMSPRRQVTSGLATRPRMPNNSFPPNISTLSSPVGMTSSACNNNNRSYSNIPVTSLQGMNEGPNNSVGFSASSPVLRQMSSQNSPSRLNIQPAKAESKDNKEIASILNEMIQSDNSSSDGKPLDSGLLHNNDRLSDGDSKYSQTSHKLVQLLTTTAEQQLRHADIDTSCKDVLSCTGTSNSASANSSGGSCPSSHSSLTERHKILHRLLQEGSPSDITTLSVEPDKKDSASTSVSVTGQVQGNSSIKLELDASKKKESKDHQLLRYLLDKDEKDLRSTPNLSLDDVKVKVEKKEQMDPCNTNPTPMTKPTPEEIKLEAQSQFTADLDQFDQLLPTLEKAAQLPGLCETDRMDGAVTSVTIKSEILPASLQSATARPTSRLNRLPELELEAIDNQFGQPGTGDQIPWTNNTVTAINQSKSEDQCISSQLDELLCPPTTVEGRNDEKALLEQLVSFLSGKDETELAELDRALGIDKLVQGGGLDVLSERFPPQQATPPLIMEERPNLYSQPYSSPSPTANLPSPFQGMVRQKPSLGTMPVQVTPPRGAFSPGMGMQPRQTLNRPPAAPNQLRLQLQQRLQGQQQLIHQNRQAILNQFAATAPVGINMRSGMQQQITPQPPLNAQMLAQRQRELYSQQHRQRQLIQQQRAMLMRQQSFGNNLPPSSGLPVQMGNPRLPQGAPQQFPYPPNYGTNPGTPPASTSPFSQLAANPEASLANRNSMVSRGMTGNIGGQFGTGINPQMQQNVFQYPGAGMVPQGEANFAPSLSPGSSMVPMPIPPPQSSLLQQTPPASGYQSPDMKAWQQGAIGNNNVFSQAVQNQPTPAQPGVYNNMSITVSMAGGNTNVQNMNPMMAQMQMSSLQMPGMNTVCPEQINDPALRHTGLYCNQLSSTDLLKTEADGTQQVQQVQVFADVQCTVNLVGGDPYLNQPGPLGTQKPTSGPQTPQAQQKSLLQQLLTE
Nuclear receptor coactivator 2 (Homo sapiens), sequence (Q15596 whole entry, looked up, the tested form may be a part): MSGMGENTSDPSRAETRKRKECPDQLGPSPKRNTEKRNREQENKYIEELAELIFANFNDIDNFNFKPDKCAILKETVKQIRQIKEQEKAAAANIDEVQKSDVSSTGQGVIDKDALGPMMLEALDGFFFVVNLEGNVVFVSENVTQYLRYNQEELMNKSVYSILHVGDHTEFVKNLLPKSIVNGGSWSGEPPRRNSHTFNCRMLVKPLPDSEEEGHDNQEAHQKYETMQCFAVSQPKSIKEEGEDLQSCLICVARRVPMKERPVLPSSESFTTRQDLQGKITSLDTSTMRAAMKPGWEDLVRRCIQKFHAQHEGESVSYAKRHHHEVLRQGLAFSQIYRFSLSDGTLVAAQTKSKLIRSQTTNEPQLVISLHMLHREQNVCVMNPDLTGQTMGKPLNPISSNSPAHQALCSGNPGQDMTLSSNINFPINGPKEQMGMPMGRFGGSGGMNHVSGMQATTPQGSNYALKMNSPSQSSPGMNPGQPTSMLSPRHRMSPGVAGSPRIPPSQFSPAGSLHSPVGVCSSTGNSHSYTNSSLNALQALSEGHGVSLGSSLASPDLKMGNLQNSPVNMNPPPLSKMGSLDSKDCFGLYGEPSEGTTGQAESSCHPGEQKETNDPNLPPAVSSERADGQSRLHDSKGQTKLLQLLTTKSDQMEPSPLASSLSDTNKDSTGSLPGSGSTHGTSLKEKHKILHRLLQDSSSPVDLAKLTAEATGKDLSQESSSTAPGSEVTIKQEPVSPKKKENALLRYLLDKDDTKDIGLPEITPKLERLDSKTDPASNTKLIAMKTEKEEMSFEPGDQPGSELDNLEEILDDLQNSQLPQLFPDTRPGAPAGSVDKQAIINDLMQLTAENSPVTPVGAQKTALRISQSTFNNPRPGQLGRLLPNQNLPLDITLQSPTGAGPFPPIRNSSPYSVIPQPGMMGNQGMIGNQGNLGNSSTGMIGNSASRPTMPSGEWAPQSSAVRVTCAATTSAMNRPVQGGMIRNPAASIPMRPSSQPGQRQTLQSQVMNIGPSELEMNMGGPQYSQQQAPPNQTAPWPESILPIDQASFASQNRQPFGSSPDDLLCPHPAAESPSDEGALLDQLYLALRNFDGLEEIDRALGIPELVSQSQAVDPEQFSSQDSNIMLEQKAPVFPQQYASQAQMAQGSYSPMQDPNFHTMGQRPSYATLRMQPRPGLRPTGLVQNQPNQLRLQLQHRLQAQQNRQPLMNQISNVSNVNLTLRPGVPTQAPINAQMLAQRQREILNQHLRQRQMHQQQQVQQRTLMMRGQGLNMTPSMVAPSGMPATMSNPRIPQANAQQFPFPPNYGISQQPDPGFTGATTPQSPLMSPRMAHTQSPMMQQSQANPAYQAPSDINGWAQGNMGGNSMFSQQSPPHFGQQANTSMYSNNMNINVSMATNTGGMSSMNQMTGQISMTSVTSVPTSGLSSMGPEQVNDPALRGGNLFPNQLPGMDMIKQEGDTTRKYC
Steroidogenic factor 1 (Homo sapiens), sequence (Q13285 whole entry, looked up, the tested form may be a part): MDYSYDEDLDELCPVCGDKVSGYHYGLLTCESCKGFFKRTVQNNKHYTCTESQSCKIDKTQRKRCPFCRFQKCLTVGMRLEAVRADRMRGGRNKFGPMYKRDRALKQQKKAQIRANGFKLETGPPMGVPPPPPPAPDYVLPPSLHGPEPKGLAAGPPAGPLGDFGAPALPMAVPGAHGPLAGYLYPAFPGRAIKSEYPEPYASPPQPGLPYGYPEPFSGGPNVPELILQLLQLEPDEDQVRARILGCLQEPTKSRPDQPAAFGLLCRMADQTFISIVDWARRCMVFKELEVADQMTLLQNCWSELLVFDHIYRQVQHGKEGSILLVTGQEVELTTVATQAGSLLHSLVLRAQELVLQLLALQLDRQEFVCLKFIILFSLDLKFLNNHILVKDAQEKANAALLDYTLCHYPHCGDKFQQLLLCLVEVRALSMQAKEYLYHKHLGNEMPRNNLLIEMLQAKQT
COUP transcription factor 2 (Homo sapiens), sequence (P24468 whole entry, looked up): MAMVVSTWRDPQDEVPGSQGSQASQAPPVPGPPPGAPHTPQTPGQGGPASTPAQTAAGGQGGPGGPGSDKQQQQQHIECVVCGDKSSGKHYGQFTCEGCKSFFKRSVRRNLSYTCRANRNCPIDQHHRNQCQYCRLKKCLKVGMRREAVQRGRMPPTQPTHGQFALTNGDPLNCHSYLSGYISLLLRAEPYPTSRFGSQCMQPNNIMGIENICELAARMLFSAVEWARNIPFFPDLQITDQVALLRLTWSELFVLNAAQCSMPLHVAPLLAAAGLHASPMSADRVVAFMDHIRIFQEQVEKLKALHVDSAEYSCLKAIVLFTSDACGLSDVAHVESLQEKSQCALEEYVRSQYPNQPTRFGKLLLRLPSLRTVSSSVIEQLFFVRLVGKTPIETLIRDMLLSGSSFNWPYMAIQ
Nuclear receptor subfamily 5 group A member 2 (Homo sapiens), sequence (O00482 whole entry, looked up): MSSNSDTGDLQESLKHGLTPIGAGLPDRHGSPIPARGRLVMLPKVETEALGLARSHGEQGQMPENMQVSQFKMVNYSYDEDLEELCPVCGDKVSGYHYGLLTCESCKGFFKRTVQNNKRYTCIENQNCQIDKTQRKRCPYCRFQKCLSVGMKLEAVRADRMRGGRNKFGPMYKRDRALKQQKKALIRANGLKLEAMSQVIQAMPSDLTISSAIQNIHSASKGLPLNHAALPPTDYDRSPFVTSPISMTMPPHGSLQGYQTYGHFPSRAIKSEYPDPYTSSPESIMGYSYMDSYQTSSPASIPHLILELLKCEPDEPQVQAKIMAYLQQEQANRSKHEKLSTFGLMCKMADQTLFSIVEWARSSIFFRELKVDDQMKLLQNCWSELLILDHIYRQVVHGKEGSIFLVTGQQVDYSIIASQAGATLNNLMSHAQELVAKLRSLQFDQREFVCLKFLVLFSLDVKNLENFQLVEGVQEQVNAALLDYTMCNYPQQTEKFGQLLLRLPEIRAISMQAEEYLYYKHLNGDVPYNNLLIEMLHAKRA

CCc1ccc(N(CC)c2ncnc3nc[nH]c23)cc1
inactive: [5] 4.69% | [7] -1.24% | [8] 17.4%
active: [1] 50.1% | [2] 33% | [3] 56.7% | [4] 36.9% | [6] 50.7%

COCCNc1nc(Oc2cncc(Cl)c2)c2sccc2n1
active: [2] 29.7% | [4] 32.8%
inactive: [1] 42.1% | [3] 44.3% | [5] 16.6% | [6] 45.5%

CNc1ccc2ncc(-c3ccc(OC)c(OC)c3)n2n1
active: [1] 80.1% | [2] 63.1% | [3] 75.4% | [4] 60.1%
inactive: [5] -12.4% | [6] 37.3%

CC(/C=C1\SC(=O)N(CCCC(=O)O)C1=O)=C\c1ccccc1
active: [1] 79% | [2] 73.6% | [3] 71.9% | [4] 69.2% | [5] 90.3% | [6] 95.4%

Oc1ccc(N=Nc2ccc3c(c2)OCCO3)c2cccnc12
inactive: [1] 19.8% | [2] -38.3% | [3] 4.34% | [4] -39.5% | [5] -16.8% | [6] -7.52%

Brc1ccc2ncnc(NCc3cccnc3)c2c1
inactive: [5] -3.67% | [6] 39.8%
active: [1] 70.6% | [2] 44% | [3] 55.9% | [4] 42.8%

CCOc1ccc(-c2c[n+]3c(n2-c2ccccc2)CCCCC3)cc1
inactive: [1] 28.4% | [9] 22.6%
active: [2] 43.8% | [10] 94.5% | [11] 69.1% | [12] 66.9%

Cc1nnsc1S(=O)c1ccc(Cl)c(Cl)c1 (centres undefined)
active: [10] 64.4% | [11] 66.4%
inactive: [1] 34.3% | [2] 9.36% | [9] 25.5% | [12] 20.8%

CC(C)(C)Nc1nc(-c2ccccn2)nc2ccccc12
inactive: [1] 35% | [14] 49.7%
active: [2] 43.1% | [13] 99.2% | [9] 69.1% | [10] 85.6% | [11] 84.7% | [12] 63.9%

COc1ccc(-n2c(-c3ccc(Cl)cc3)c[n+]3c2CCc2ccccc2-3)cc1
active: [2] 45.2% | [9] 30.1% | [10] 79.2% | [11] 69.1% | [12] 70.5%
inactive: [1] 16.3%

CCOc1ccc(OCc2ccc(C(=O)NN=Cc3ccc[nH]3)cc2)cc1
inactive: [1] 38.9%
active: [2] 78.4% | [9] 76.2% | [10] 104% | [11] 90.6% | [12] 87.1%

CC(=O)Nc1ccc(-c2csc(NC(=O)Nc3ccccc3)n2)cc1
inactive: [1] 4.6% | [2] -0.97% | [3] -38.2% | [4] -3.98% | [7] -18.8% | [8] 35.7%

C=CCSc1nsc(NC(=O)Nc2cccc(C(C)=O)c2)n1
active: [1] 44% | [2] 31.2% | [4] 27.2%
inactive: [3] 46.4% | [5] -25.7% | [6] 17.3% | [7] -25.6% | [8] 2.43%

CC[C@@H](C(=O)[C@@H](C)[C@@H](O)[C@H](C)CCc1ccc(C)c(O)c1C(=O)O)[C@H]1O[C@](CC)([C@H]2CC[C@](O)(CC)[C@H](C)O2)C[C@@H]1C
inactive: [1] 26.4%
active: [2] 58% | [9] 60.5% | [10] 51.9% | [11] 61.2% | [12] 60%

CCCC(=O)NC(c1ccc(N(C)C)cc1)c1ccc2cccnc2c1O (centres undefined)
active: [1] 78.2% | [2] 77% | [9] 91.9% | [10] 104% | [11] 91.3% | [12] 89.2%

O=c1oc2ccccc2cc1-c1cn(-c2ccccc2)c(=S)[nH]1
active: [7] 46.9% | [8] 60.8%
inactive: [1] 11% | [2] 23.1% | [3] -68.1% | [4] -22.7%

Cc1ccc(C(=O)Nc2sc3c(c2C(=O)O)CCC(C)C3)o1 (centres undefined)
inactive: [1] 28%
active: [2] 68.3% | [9] 53.4% | [10] 89.5% | [11] 85.8% | [12] 77%

COc1cc2c(c(OC)c1OC)-c1ccc(SC)c(=O)cc1C(NC=O)CC2 (centres undefined)
inactive: [2] 15.7%
active: [1] 44.5% | [9] 67% | [10] 65.8% | [11] 69.7% | [12] 54.5%

COc1ccc(NC(=O)c2cc(-c3cc(Cl)ccc3C)n[nH]2)cc1OC
inactive: [1] 20.2%
active: [2] 50.6% | [9] 30.7% | [10] 57% | [11] 61.1% | [12] 64.4%

Cc1cc(C(=O)COC(=O)C2CC2)c(C)n1-c1ccc(F)cc1
inactive: [1] 4.63% | [2] 5.67% | [3] -12.9% | [4] -14.9% | [5] 1.88% | [6] 20.3% | [7] -16.4% | [8] 30.3%

COc1ccc(-n2c(-c3ccc(Br)cc3)c[n+]3c2CCc2ccccc2-3)cc1
active: [2] 36.3% | [10] 96.4% | [11] 65% | [12] 73%
inactive: [1] 32.4% | [9] 22.1%

CCOc1ccc(-n2c(-c3ccc(Br)cc3)c[n+]3c2CCCCC3)cc1
active: [10] 104% | [11] 60.1% | [12] 67.5%
inactive: [1] 26.1% | [2] 24.1% | [9] 22.8%

CC(=NNC(=S)N1CCCC1)c1ccccn1
active: [1] 54.1% | [2] 64.5% | [4] 66.4%

CCOc1cc(/C=C2\CCC/C(=C\c3cc(Cl)c(O)c(OCC)c3)C2=O)cc(Cl)c1O
active: [1] 43.9% | [10] 47.7% | [11] 61.1% | [12] 46.4%
inactive: [2] 21.8% | [9] 11.2%

COc1ccc(-c2c[n+](CC(=O)OC3CC(C)CCC3C(C)C)c3n2CCC3)cc1 (centres undefined)
inactive: [1] 22.9% | [9] 20.9%
active: [2] 42.1% | [10] 95.2% | [11] 62.6% | [12] 56.7%

Clc1cccc(CNc2ccn3nc(-c4ccc(OCc5ccccc5)cc4)cc3n2)c1
inactive: [1] -4.23% | [9] 23.4% | [10] 40.9%
active: [2] 35.7% | [11] 51% | [12] 56.4%

C=CCC1(CC=C)CCCN1C(=O)c1cc(COc2ccc(-n3cncn3)cc2)on1
inactive: [1] 5.51% | [7] -1.01%
active: [2] 30.2% | [13] 97.4% | [14] 86.5% | [8] 49.6%

COc1cc(C)c(Br)cc1S(=O)(=O)NCc1ccncc1
active: [2] 30.9% | [10] 49% | [12] 38%
inactive: [1] 9.21% | [9] 14.3% | [11] 38.5%

CC(C)(C)c1ccc(C2CC2C(=O)N/N=C\c2ccc[nH]2)cc1 (centres undefined)
inactive: [1] 39.8%
active: [2] 81.5% | [9] 80.9% | [10] 105% | [11] 92% | [12] 87.4%

O=C(OC12CC3CC(CC(C3)C1)C2)c1ccc(NCc2cc(O)ccc2O)cc1
inactive: [14] 18.6%
active: [1] 89.3% | [2] 59.6% | [13] 78.1% | [9] 66.5% | [10] 82.9% | [11] 80.2% | [12] 86% | [5] 95.5% | [6] 96.4% | [7] 79.4% | [8] 103%

c1ccc(CCNc2nc(-c3ccccn3)nc3ccccc23)cc1
active: [2] 41% | [9] 58.5% | [10] 91.9% | [11] 82.7% | [12] 69.1%
inactive: [1] 22.7%

NC(=O)c1ccc(N2CCN(S(=O)(=O)c3cccs3)CC2)c([N+](=O)[O-])c1
inactive: [1] -7.6% | [9] 21%
active: [2] 34.7% | [10] 64.7% | [11] 63.9% | [12] 46.1%

C[n+]1c2n(c3ccccc31)N=C(c1cc(C(C)(C)C)c(O)c(C(C)(C)C)c1)CS2
active: [1] 81.1% | [2] 84.6% | [9] 81.7% | [10] 106% | [11] 95% | [12] 90%

CN1/C(=C\C(=O)C[n+]2ccc3ccccc3c2)C(C)(C)c2ccccc21
inactive: [1] 24.8%
active: [2] 50.2% | [9] 35.9% | [10] 89.6% | [11] 77.6% | [12] 66.7%

Cc1ccc(OCCN2CCN(c3ncnc4sc(C)c(C)c34)CC2)cc1
inactive: [1] 4.63%
active: [2] 39.1% | [9] 34.8% | [10] 56.1% | [11] 61.3% | [12] 53.9%

CCC(C)Nc1nc(-c2ccccn2)nc2ccccc12 (centres undefined)
inactive: [1] 3.88% | [2] 11.9%
active: [9] 45.6% | [10] 67.2% | [11] 78.3% | [12] 42.9%

COc1cccc(CNc2nc3cc(-c4cnn(Cc5ccccc5)c4)sc3c(=O)n2C)c1
inactive: [1] 6.76%
active: [2] 30.1% | [9] 32.4% | [10] 47.3% | [11] 52% | [12] 46.9%

N=c1c2c(n(Cc3ccccc3)c3c1CCC3)CCC2
inactive: [1] 19.5%
active: [2] 44.1% | [9] 37.3% | [10] 79.2% | [11] 72.9% | [12] 62.4%

CCCCCc1ccc(OCCCC[n+]2ccccc2)c(CCCCC)c1
active: [10] 41.8% | [12] 42.3%
inactive: [1] 20.9% | [2] 20.9% | [9] 3.96% | [11] 37.9%

Cc1ccc(NC2=C(N3CCCCC3)C(=O)c3ccccc3C2=O)cc1
inactive: [1] -30.8% | [2] -15% | [9] -37.9% | [10] 12.3% | [11] -5.93% | [12] -11.3%

CC1(C)CC[C@]2(C(=O)n3ccnc3)CC[C@]3(C)[C@H](C(=O)C=C4[C@@]5(C)C=C(C#N)C(=O)C(C)(C)[C@@H]5CC[C@]43C)[C@@H]2C1
active: [1] 93.8% | [2] 82% | [4] 93.8%
